Source: PubChem BioAssay (National Center for Advancing Translational Sciences (NCATS))
Tau fibril ThT: inhibitors of human tau fibril formation, thioflavin T binding. recombinant tau K18 P301L, heparin-induced fibrillization, ThT fluorescence. AID 1460. P10636. hit rate 2.1% among 270,000. Potency, µM (top dose mostly 57.4 µM), inactives show top-dose activity, negative = inhibition, actives largely listed as inhibitors; note: potency is the fitted concentration of half-maximal effect; nearly all actives have a fitted effect of over 55% in size
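ThT emission at 510 nm, taken 1 hr after adding 30 uM dye, quantifies aggregates formed when 20 uM heparin acts on human tau K18 P301L for 6 hr at 37 C.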
Tau fluor cs: counter-screen for tau fibril formation inhibitors | Potency, µM (top dose mostly 57.7 µM), for inactives: top-dose activity change, negative = decrease | tau K18 P301L Alexa594 fluorescence, heparin fibrillization | AID 1463 | hit rate 0.93% among 280,000; note: potency is the fitted concentration of half-maximal effect; nearly all actives have a fitted effect of over 55% in size
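Human tau K18 P301L (15 uM unlabeled, 0.24 uM Alexa 594-labeled) in 100 mM sodium acetate pH 7 with 20 uM heparin, 6 hr at 37 C. ThT 30 uM added, 1 hr ambient; Alexa 594 FP and total fluorescence read at 555/632 nm.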
Tau FP inhib: tau fibrillization inhibition (FP) | hit rate 0.39% among 280,000 | AID 1468 | K18 P301L tau heparin fibrillization, Alexa594 FP, 6 h | Potency, µM (highest dose often 57.7 µM), inactives show at the top dose activity, negative = inhibition, most hits filed as inhibitors | P10636; note: potency is the fitted concentration of half-maximal effect; nearly all actives have a fitted effect of over 55% in size
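K18 P301L tau (15 uM unlabeled/0.24 uM Alexa 594-labeled, final) + compound + heparin 20 uM final; 100 mM NaOAc pH 7; 6 hr 37 C; ThT 30 uM final added, 1 hr RT; FP ex 555/em 632 nm.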
PNC inhibitor: blocks assembly of the perinucleolar compartment. PC3M PTB-GFP, PNC prevalence imaging, 16 h; stronger effect = lower value. activity change (PNC), negative = inhibition, % at 10 µM. hit rate 3.1% among 140,000. AID 2417;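 active = readout at or below -70, meaning at least 70% loss of cells showing the perinucleolar compartment, a nuclear body marking cancer cells; inconclusive = readout between -30 and a set limit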;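 note: plate controls were DMSO wells for no effect and camptothecin positive control wells for full effect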
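Read-out is percentage of cells bearing a perinucleolar compartment, from automated 20x imaging of fixed, Hoechst-stained PC3M PTB-GFP cells. Cells were seeded 4 h, then exposed 16 h to compound (23 nl of library stock) in duplicate plates.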
NPSR antagonist: blocks cAMP signaling of the human neuropeptide S receptor; Q6W5P4; CHO-NPSR cells, cAMP TR-FRET, antagonist mode; Potency, µM (highest dose often 38.3 µM), without a hit: at the highest dose activity change, negative = inhibition, usual class: inhibitors; hit rate 1% among 220,000; note: potency is the fitted concentration of half-maximal effect; nearly all actives have a fitted effect of over 50% in size
Target sequence (Q6W5P4 whole entry, looked up): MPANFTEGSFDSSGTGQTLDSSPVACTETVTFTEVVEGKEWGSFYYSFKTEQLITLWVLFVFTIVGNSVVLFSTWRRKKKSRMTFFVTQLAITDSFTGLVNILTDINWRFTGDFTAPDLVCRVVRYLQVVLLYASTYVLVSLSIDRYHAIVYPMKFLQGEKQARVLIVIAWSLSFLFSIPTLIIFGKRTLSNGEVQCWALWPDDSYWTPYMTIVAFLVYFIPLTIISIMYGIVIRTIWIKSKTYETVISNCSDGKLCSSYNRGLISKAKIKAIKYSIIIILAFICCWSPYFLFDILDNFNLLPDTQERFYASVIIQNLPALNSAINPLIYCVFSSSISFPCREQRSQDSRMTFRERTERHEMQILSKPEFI
JMJD2E inh: JMJD2E (human) inhibition. JMJD2E catalytic domain, FDH-coupled NADH fluorescence (FDH is formaldehyde dehydrogenase). Potency, µM (highest dose often 57.1 µM), inactives show at the top dose activity change, negative = inhibition, most hits filed as inhibitors. hit rate 1.6% among 230,000. AID 2147; active = well fitted inhibition curve with a large enough effect, not every such curve was filed as active; inconclusive = small, poorly fitted or top-dose-only effect, or another doubt; inactive = no such curve, though single readings can be large or run the other way;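 note: potency is the fitted concentration of half-maximal effect; 0% = wells with enzyme and -100% = buffer wells without enzyme; nearly all actives have a fitted effect of over 50% in size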
Target sequence (B2RXH2 1-337 limits assumed): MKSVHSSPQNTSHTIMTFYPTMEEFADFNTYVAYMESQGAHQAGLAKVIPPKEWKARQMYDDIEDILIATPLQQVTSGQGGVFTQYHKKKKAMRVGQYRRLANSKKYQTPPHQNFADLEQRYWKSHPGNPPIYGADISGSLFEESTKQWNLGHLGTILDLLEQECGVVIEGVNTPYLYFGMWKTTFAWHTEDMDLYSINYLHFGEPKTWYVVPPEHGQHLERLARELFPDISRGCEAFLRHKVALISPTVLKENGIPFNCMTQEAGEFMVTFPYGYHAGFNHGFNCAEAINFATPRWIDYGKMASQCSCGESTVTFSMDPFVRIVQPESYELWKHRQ
An asterisk follows results filed as active; ? = inconclusive; nt = not tested or not shown; [ ] = another dose, or the depositor's remark. In the library only some 5.1% were active in any assay of this set; here they are far more common. Unless noted, calls come from the whole dose curve; as a rule, active = well fitted curve in the direction sought with a large enough effect; inconclusive = small, poorly fitted or top-dose-only effect, or another doubt; inactive = no such curve, though single readings can be large; an effect the other way counts as inactive or inconclusive. Unless noted, % is set by controls: 0 for no effect and ±100 for the full control effect.

SMILES	Tau fibril ThT	Tau fluor cs	Tau FP inhib	PNC inhibitor	NPSR antagonist	JMJD2E inh
COc1ccc(CCNC(=O)CSc2nnc(Cc3csc(N)n3)n2C)cc1OC	-5%	-3%	-7%	-95*	-17%[46.1 µM]	0%
O=C1CCN(S(=O)(=O)c2ccccc2)C2CCCCC12 (centres undefined)	-11%	-8%	-12%	-86*	0%[46.1 µM]	1%
CC(C)c1nn2c(=O)cc(COC(=O)c3ccc(NC(=O)c4ccccc4Cl)cc3)nc2s1	-3%	-3%	-3%	nt	nt	nt
CCOc1ccc(C2NC(=O)c3c(COC)cc(C)nc3N2Cc2ccccc2)cc1OC (centres undefined)	-14%	-13%	-2%	nt	nt	nt
Cc1cc(N2CCN(S(=O)(=O)c3ccc(Br)cc3)CC2)n2ncnc2n1	6%	17%	-9%[2.34 µM]	nt	-2%	?
C=CCN1C(=O)/C(=c2\sc3nc(=O)c(Cc4ccc(OC)c(OC)c4)nn3c2=O)c2ccccc21	28µM*	-30%	?	nt	-10%	-3%
COC1=C(Nc2ccc(OC)cc2)C(=O)c2ccccc2C1=O	11µM*	?	?	36	-30%	4µM*
O=C(CSCc1c(Cl)cccc1Cl)Nc1ccc2c(c1)OCCO2	-12%	-22%	-2%	-83*	-20%	-2%
COc1ccc(CN(C)c2ncnc(N)n2)cc1	-7%	-7%	1%	2	-6%[46.1 µM]	5%
N#CCC(=O)Nc1ccc(C(=O)OCC(=O)Nc2ccccc2Sc2ccccc2)cc1	-15%	?	28µM*	nt	-31%	-24%
Cc1cc(C)n2c(Nc3ccccc3)c(-c3ccccc3)nc2n1	-6%	-12%	3%	nt	nt	nt
O=C(/C=C\c1ccc2c(c1)OCO2)c1ccc(F)cc1	?	?	6%[11.6 µM]	nt	nt	nt
CCc1c(C)sc2c1CCN(C(=O)Nc1cc(C)ccc1C)C2c1ccc(OC)cc1 (centres undefined)	-13%	-4%	-8%	nt	nt	nt
CC(C)c1ccc(N2C=Nc3ccc(C(C)C)cc3C2)cc1	nt	-11%	1%	nt	7.9µM*	-6%
Oc1[nH]c2ccccc2c1C=Nc1ccc2c(c1)OCO2	7.9µM*	?	12%	-11	?	-6%
Cc1ccc(NC(=O)Nc2ccc3c(c2)nc(C)n3C)cc1	0%	-10%	6%	nt	-4%	-1%
CC(C)N(C(=O)CSc1nnc(CNc2ccc(F)cc2)o1)C(C)C	4%	4%	12%	-100*	-5%[46.1 µM]	-4%
COc1ccc(NS(=O)(=O)c2ccc(NS(=O)(=O)c3ccc4c(c3)OCCO4)cc2)cc1	4%	?	?	nt	nt	nt
CN1/C(=C/C(=S)NC(=O)C2(C)CC2(Cl)Cl)C(C)(C)c2ccccc21 (centres undefined)	13µM*	-18%	-10%	nt	-53%	-3%
O=c1cc(-c2ccccc2O)oc2cc(O)cc(O)c12	?	?	1%	nt	nt	-21%
COc1ccc(CNC(=O)C(=O)NCC(c2cccs2)S(=O)(=O)c2cccs2)cc1 (centres undefined)	-5%	-8%	-6%	nt	nt	nt
CCCNS(=O)(=O)c1ccc(OCC(=O)OC)cc1	2%	-1%	-1%	-27	-6%[46.1 µM]	-1%
COc1ccc(-c2csc(Nc3ccc(S(=O)(=O)Nc4cc(OC)nc(OC)n4)cc3)n2)cc1	16µM*	11µM*[quencher]	3%	98	?	-4%
C/C(=N\NC1=NCCN1)c1ccc(Cl)cc1	1%	-6%	-2%	nt	28%	-8%
NC(=O)c1cccnc1Oc1cccc(Cl)c1	-5%	-7%	-14%	?	-2%[46.1 µM]	-4%
SMILES	Tau fibril ThT	Tau fluor cs	Tau FP inhib	PNC inhibitor	NPSR antagonist	JMJD2E inh
Cc1ccc(NC(=O)C2CCCN2S(=O)(=O)c2ccc3nc(-c4ccccc4)[nH]c3c2)cc1C (centres undefined)	-15%	32µM*[quencher]	?	nt	nt	nt
c1ccc(-c2ccccc2OCCCN2CCCC2)cc1	-7%	-4%	2%	-107*	11%	0%
CCOc1cc(/C=C2\NC(=S)N(c3c(C)n(C)n(-c4ccccc4)c3=O)C2=O)ccc1O	-18%	0%	-2%	?	-13%	-4%
O=C1C(=O)c2ccccc2C(O)=C1C1CCC(c2ccc(Cl)cc2)CC1 (centres undefined)	?	-21%	2%	nt	nt	0%
N#CC1=C(N)NC(SCC(=O)c2ccc(Cl)cc2)=C(C#N)C12CCCC2	?	16µM*[quencher]	14%	-6	-25%[46.1 µM]	-9%
Cc1ccnc2ccc(P(=O)(c3ccccc3)c3ccccc3)cc12	-5%	3%	3%	nt	-32%	2%
O=C1CSC(=S)N1Cc1cccnc1	32µM*	-6%	-11%	19	-8%[46.1 µM]	-9%
Cc1nn(C)c(C)c1CNC(=O)/C=C/c1ccccc1F	-12%	-6%	8%	-113*	19%	6%
COc1ccccc1NC(=O)CSc1oc(-c2ccccc2)nc1S(=O)(=O)c1ccc(C)cc1	14%	-26%	-14%	nt	nt	nt
Nc1nc(CN2CCC(Cc3ccccc3)CC2)nc(Nc2ccccc2)n1	0%	-10%	4%	-105*	-11%[46.1 µM]	-1%
CCN(CC)CCCNC(=O)c1nn(-c2ccc(OC)c(Cl)c2)c(=O)c2c1c1ccccc1n2C	-2%	-18%	-13%	nt	nt	nt
Cc1c(NC(=O)CSc2nnc3c4ccccc4n(CCc4ccccc4)c3n2)c(=O)n(-c2ccccc2)n1C	-12%	-3%	5%	-90*	-25%[46.1 µM]	6%
COc1ccc(-c2nc3ccccc3n3c(-c4ccccc4)c4c(=O)n(C)c(=O)n(C)c4c23)cc1OC	-17%	-8%	12%	nt	nt	nt
Cc1ccc2c(CC(=O)Nc3cccc(C(F)(F)F)c3)coc2c1	1%	?	25µM*	nt	nt	nt
COc1cc2c(C(=O)NCc3ccc(C)o3)cn(CC(C)C)c(=O)c2cc1OC	-9%	-3%	-2%	-108*	-14%[46.1 µM]	-2%
COc1ccc(S(=O)(=O)N2CCC(n3c(C)nc4cccnc43)CC2)cc1Cl	-2%	-21%	-2%	nt	nt	nt
N#C/C(=C/c1ccc(N2CCCCC2)o1)C(=O)Nc1ccc2ccccc2c1	13µM*	?	10%	-91*	-31%	25µM*
Cc1ccc(C)c(N2CCN(CCCNC(=O)Cn3c(-c4cccs4)cc4ccccc43)CC2)c1	?	-29%	11%	nt	nt	nt
Cc1cc(=O)n2[nH]c(=O)c(N=Nc3ccccc3)c2[nH]1	14µM*	-13%	7%	?	-27%[46.1 µM]	-6%
CCOC(=O)Nc1nnc(-c2ccccc2OC)s1	-3%	1%	-1%	-119*	-26%	?
Cc1ccc2nc(NC(=O)C3CCCN(S(=O)(=O)c4cccc5nonc45)C3)sc2c1 (centres undefined)	-12%	?	3%	nt	-35%	3%
COC(=O)c1sc2cccc(F)c2c1S(=O)(=O)N1CCN(c2cccc(OC)c2)CC1	-3%	?	-5%	nt	nt	nt
